From PubChem BioAssay AID687009 (National Center for Advancing Translational Sciences (NCATS), 2013)
Results filed as inconclusive are left out. Activity calls are given as the source filed them. Calls come from the whole dose curve; as a rule, active = well fitted curve in the direction sought with a large enough effect; inconclusive = small, poorly fitted or top-dose-only effect, or another doubt; inactive = no such curve, though single readings can be large or run the other way.

Molecular target: Lysine-specific histone demethylase 1A (Homo sapiens) (UniProt O60341)
Experiment: qHTS Assay for Inhibitors of Human Jumonji Domain Containing 2E (JMJD2E): Counterscreen with LSD1
Source text: The fine interplay among methylation states of several lysine residues on the tails of histone proteins is a major determinant of the transcriptional state of the associated DNA coding regions and is commonly referred to as the histone code. Histone lysine demethylases catalyze the removal of methyl groups from methylated lysine sidechains on histones H3 and H4, thus antagonizing the reactions catalyzed by histone lysine methyltransferases. […] In search for novel inhibitors of JMJD2E demethylase, a member of the largest set of histone demethylases belonging to the Fe(II) and 2-oxoglutarate oxygenase (2OG) superfamily, we performed a quantitative high-throughput screen (Inglese 2006) by using an assay which utilizes a trimethylated peptide substrate corresponding to a fragment of histone H3 (sequence ARKme3STGGK) with detection of the formaldehyde co-product in real time by a formaldehyde dehydrogenase (FDH) coupled reaction. […]
The assay was performed in a buffer containing 10 mM HEPES, Na pH 7.5, 5 mM MgCl2, 50 mM KCl, 0.01% Nonidet P-40, and 0.1% BSA. […] The plate was then centrifuged at 1,000 rpm for 15 seconds, and the fluorescence intensity was recorded on a ViewLux High-throughput CCD imager (Perkin-Elmer) using standard TAMRA optics (525 nm excitation and 598 nm emission). The plate was then incubated for 30 min at room temperature, and a second read on the ViewLux was performed. […]

For `CN1CCN(c2cnc3c(O)ccc(C(=O)O)c3c2)CC1`, the outcome was “inactive”.
